LMNA splice mod: modulators of lamin A splicing; Potency, µM (doses to about 46.1 µM), without a hit: at the top dose ratio change, negative = inhibition, most hits filed as inhibitors; HeLa LMNA splicing GFP/RFP minigene ratio, 48 h; 200,000 tested, 0.01% active; active means well fitted inhibition curve with a large enough effect in the signal ratio, with a control signal flat, not every such curve was filed as active; inconclusive means small, poorly fitted or top-dose-only effect, or effect the other way, or a change in a side signal; the % refers to the signal ratio; further: potency means the concentration at half of the fitted maximal effect
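S3 HeLa stable clones carrying a lamin A-EGFP splicing minigene plus DsRed2 were seeded at 600 cells/well in Opti-MEM with 2% FBS, pin-dosed and incubated 48 h at 37°C. Acumen cytometry (488 nm) gave the GFP/RFP total-intensity ratio.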
PNC inhibitor: blocks assembly of the perinucleolar compartment. PC3M PTB-GFP, PNC prevalence imaging, 16 h; active compounds read low. activity change (PNC), negative = inhibition, % at 10 µM. 140,000 tested, 3.1% active;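 active means readout at or below -70, meaning at least 70% loss of cells showing the perinucleolar compartment, a nuclear body marking cancer cells; inconclusive means readout between -30 and a set limit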;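 further: plate controls were DMSO wells for no effect and camptothecin positive control wells for full effect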
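PC3M cells stably expressing PTB-GFP, 750–1000 cells/well, treated 16 h at 37 °C with compound (23 nl of library stock), in duplicate. After paraformaldehyde fixation and Hoechst stain, imaged at 20x; PNC prevalence scored by image analysis.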
HPGD inh: inhibitors of human 15-hydroxyprostaglandin dehydrogenase (HPGD); P15428; purified HPGD, NADH fluorescence kinetic, PGE2 substrate; Potency, µM, inactives show top-dose activity change, negative = inhibition, hits mostly inhibitors; 150,000 tested, 4.3% active; AID 894; further: potency means the concentration at half of the fitted maximal effect
Target sequence (P15428 whole entry, looked up): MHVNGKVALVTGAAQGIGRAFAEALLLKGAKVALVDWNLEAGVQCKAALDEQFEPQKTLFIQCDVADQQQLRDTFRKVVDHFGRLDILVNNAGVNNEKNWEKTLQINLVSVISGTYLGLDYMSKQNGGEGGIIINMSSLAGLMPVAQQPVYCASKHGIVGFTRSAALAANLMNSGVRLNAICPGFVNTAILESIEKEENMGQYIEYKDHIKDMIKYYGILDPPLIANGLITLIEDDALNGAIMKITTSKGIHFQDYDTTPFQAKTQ
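NADH formation kinetics: reaction with 30 uM PGE2 and 1 mM NAD+ (final), 20 nM enzyme, Tris-HCl pH 8 with Tween 20, after 15 min compound preincubation at room temperature. Fluorescence change, last versus first of five reads.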
12-hLO inh: 12-hLO (ALOX12) enzyme inhibition. purified 12-hLO, xylenol orange hydroperoxide absorbance. 150,000 tested, 0.12% active. P18054. AID 1452. Potency, µM (series often up to 57.1 µM), inactives show at the highest dose activity change, negative = inhibition, actives largely listed as inhibitors; active means well fitted inhibition curve with a large enough effect; inconclusive means small, poorly fitted or top-dose-only effect; further: potency means the concentration at half of the fitted maximal effect; nearly all actives have a fitted effect of over 55% in size
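Purified human 12hLO (150 nM final) was preincubated with compounds for 15 min at room temperature in 25 mM Hepes pH 7.0, 0.01% Triton X-100, then reacted with 40 uM arachidonic acid for 30 min. Hydroperoxide was detected with ferrous iron/xylenol orange.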
ALDH1A1 inh: ALDH1A1 (human) enzyme inhibition; P00352; Purified ALDH1A1, NADH fluorescence, propionaldehyde substrate; Potency, µM (top dose mostly 75.3 µM), without a hit: top-dose activity, negative = inhibition, actives largely listed as inhibitors; 220,000 tested, 7.3% active; AID 1030;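 further: potency means the concentration at half of the fitted maximal effect; plate controls were no enzyme wells and a reference inhibitor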
* marks the source's active call; other numbers are inactive results; u = inconclusive; x = no result shown; [ ] = remark or other dose. Rows were chosen to be rich in hits. Some 10% of all compounds tested hit in one or more screens of this group. Unless noted, the call rests on the fitted dose curve; in most records, active means well fitted inhibition curve with a large enough effect (not every such curve was filed as active); inconclusive means small, poorly fitted or top-dose-only effect, or another doubt; inactive means no such curve, though single readings can be large or run the other way. Unless noted, on the % scale 0 is the no-effect control and ±100 the full control effect.

SMILES	LMNA splice mod	PNC inhibitor	HPGD inh	12-hLO inh	ALDH1A1 inh
CN(C)CCN1C(=O)C(=O)/C(=C(/O)c2ccccc2)C1c1ccccc1F (configuration not stated)	-6%	u	-16%	-4%	18µM*
O=C(NCc1ccco1)c1cc(-c2cccs2)on1	2%	2	u	-2%	22µM*
Cc1[nH]c2ccccc2c1C(=O)CSC(=S)N1CCCCC1	-3%	2	25µM*	-4%	u
C=CCNC(=O)c1ccc(C2SCC(=O)N2Cc2ccco2)cc1 (configuration not stated)	18%[46 µM]	x	x	x	u
O=C(NC1=NCCS1)c1sc2cc(F)ccc2c1Cl	-8%	44	-15%	2%	-15%
COc1cccc(NC(=O)CC(C)S(=O)(=O)c2ccc3c(c2)NC(=O)CO3)c1 (configuration not stated)	2%[46 µM]	x	x	x	x
CS(=O)(=O)Nc1cccc(-c2nccc(NCc3ccccc3)n2)c1	7%	x	-8%	-4%	6%
Cc1ccc(S(=O)(=O)Nc2cccnc2Oc2ccc(Cl)cc2)cc1	x	x	x	x	0.02µM*
Oc1cc2ccccc2cc1-c1n[nH]c(=S)o1	u	u	u	-25%	u
O=C(NCCCN1CCOCC1)C(=O)N/N=C/c1c(Cl)cccc1Cl	u	x	x	x	6%
C[C@H]1OC(OC2C(O)[C@@H](O)C(OC3C(O)[C@@H](O)C(O)O[C@@H]3CO)O[C@@H]2CO)[C@H](O)C(O)C1N[C@H]1C=C(CO)[C@@H](O)[C@H](O)C1O (some centres not stated)	-3%	x	-7%	-1%[0.00818 µM]	9%
CCN(Cc1ccccc1)c1ccc(/C=N/NS(=O)(=O)c2ccc(C)c([N+](=O)[O-])c2)cc1	u	u	u	0%	3.2µM*
CCN(CC(=O)NC(C)C)C(=O)Cc1ccc(C)c(C)c1	x	x	x	x	6%
CN(Cc1ccccc1)C(=O)c1ccc2c(c1)OCO2	1%	43	14µM*	-2%	-4%
COc1ccc(C(=O)/C=C/c2ccc(N3CCCCC3)c([N+](=O)[O-])c2)cc1	u	-27	-15%	-2%	4.5µM*
Cc1ccc(NC(=O)c2nnn(CC(=O)Nc3ccc(C)c(Cl)c3)c2N)c(C)c1	0%[46 µM]	x	x	x	x
CN(C)c1ccc(-c2cc(N(C)Cc3ccco3)ncn2)cc1	9%	x	x	x	u
Cc1cc(C(=O)CCl)c(C)n1-c1c(C)n(C)n(-c2ccccc2)c1=O	u	x	x	x	13µM*
COC(=O)C(NC(C)=O)(Nc1ccc(Br)cn1)C(F)(F)F (configuration not stated)	-7%	13	-5%	5%	7.1µM*
Cc1cccc(CNc2ncncc2-c2ccccc2Cl)c1	u	x	x	x	4%
Oc1c(C(c2ccco2)N2CCOCC2)sc2ncnn12 (configuration not stated)	0%	7	-24%	1%	14µM*
COc1ccc(CN=Cc2[nH]c3ccc(Br)c(Cl)c3c2O)cc1	-1%	u	u	-17%	4µM*
COc1cccc(N2CCN(C(=O)c3cnn(-c4ccc(C)cc4C)c3C3CCN(C(=O)OC(C)(C)C)CC3)CC2)c1	-28%[46 µM]	x	x	x	x
CCc1ccc(-c2cn3nc(C)c(C)nc3n2)cc1	20%	u	-3%	-5%	2.8µM*
CCS(=O)(=O)c1ccc(N=Nc2ccc(O)c3ncccc23)c(OC)c1	x	x	x	x	1%
SMILES	LMNA splice mod	PNC inhibitor	HPGD inh	12-hLO inh	ALDH1A1 inh
COc1ccc(/C=N/n2c(-c3cccs3)n[nH]c2=S)cc1	-15%	23	4µM*	-17%	-9%
CCN(CC)S(=O)(=O)c1ccc(NC(=O)c2c(C)oc3ncnc(N4CCCCC4)c23)cc1	9%[46 µM]	x	x	x	x
Cc1ccc(C)c(CSc2nnc(C)c(=O)[nH]2)c1	-7%[46 µM]	x	x	x	8%
COc1ccc(Cl)cc1C(=O)Nc1ccc(-c2nnc3n2CCCCC3)cc1	-15%[46 µM]	x	x	x	x
COc1ccc(CCN2CC(C(=O)Nc3ccc4c(c3)OCO4)CC2=O)cc1OC (configuration not stated)	x	x	x	x	-4%
COc1ccc(OCC(=O)N2CCc3c([nH]c4ccccc34)C2c2ccccn2)cc1 (configuration not stated)	x	x	x	x	0.45µM*
C=CCSC1=C(C#N)C(c2ccccc2C)CC(=O)N1 (configuration not stated)	-7%	-19	-13%	-3%	u
O=C(c1ccccc1Cl)N1CCCC(c2nc3c(nnn3Cc3ccccc3)c(=O)[nH]2)C1 (configuration not stated)	8%	15	16µM*	-7%	-13%
Cc1noc(NC(=O)Nc2ccccc2F)c1C#N	x	x	-1%	3%[11.4 µM]	-2%[13.5 µM]
O=C(CNC1CCCC1)Nc1ccc(N2CCCCCC2)cc1	u	x	x	x	20µM*
O=c1c2ccccc2nc(-c2ccccc2)n1Cc1ccccc1	u	u	-8%	-1%	16µM*
CCCn1cc(S(=O)(=O)c2cc(C)ccc2C)c(=O)c2cc(F)c(N3CCCCCC3)cc21	-8%[46 µM]	x	x	x	x
O=C(NCc1ccccc1)c1ccc2nc(-c3ccco3)c(-c3ccco3)nc2c1	-10%	u	u	-5%	u
CCC(C)NS(=O)(=O)c1ccc(S(=O)(=O)N(CC(=O)Nc2ccccc2)Cc2ccco2)cc1 (configuration not stated)	u	11	-11%	-2%	25µM*
COc1cccc2sc(NC(=O)c3ccc(S(=O)(=O)N4CCC(C)CC4)cc3)nc12	-4%[46 µM]	x	x	x	x
Cn1c(=O)c2c(nc(SCC(=O)O)n2Cc2cc3c(cc2Cl)OCO3)n(C)c1=O	-1%	58	25µM*	3%	35µM*
Cc1ccccc1CSc1nnc2[nH]c(=O)cc(-c3ccccc3)n12	7%[46 µM]	x	x	x	x
CCCC(=O)Nc1ccc(NC(=O)CCc2ccccc2)cn1	-4%	-114*	-10%	0%	-4%
Cn1c(-c2ccccc2)c(C(=O)CCl)c2ccccc21	x	x	x	x	4µM*
NS(=O)(=O)c1cc(C(=O)OCC(=O)c2ccccc2)c(Cl)cc1Cl	x	x	x	x	16µM*
O=C(Nc1ccc(-c2cn3ccsc3n2)cc1)C1COc2ccccc2O1 (configuration not stated)	u	-94*	-9%	-3%	0%
COC(=O)[C@@]1(Cc2ccc(F)cc2)[C@@H]2C(=CC(=O)[C@H]2CC(=O)C(=O)N(C)C)CN1C(=O)c1ccccc1	x	x	-2%	-2%	-5%
O=C(NCc1cccs1)C1CCC(CNS(=O)(=O)c2ccc(Br)s2)CC1 (configuration not stated)	2%	-5	-2%	-2%	2.8µM*
COc1ccc(NC(=O)Cn2c(=O)ccc3cc(S(=O)(=O)N4CCCC4)ccc32)cc1Cl	-1%[46 µM]	x	x	x	x
